Experimental data as given in PubChem BioAssay (EPA / NIEHS).
Inconclusive results are not listed. The source made the active and inactive calls. How the source made its calls, unless noted: active means hit-call score of the fitted dose curve at least 0.9, where 1 is the maximum; inconclusive means response in the unintended direction; inactive means score below 0.9.

Target: human Peripheral-type Benzodiazepine Receptor (PBR), TSPO (gene 706) (UniProt P30536)
Test: NVS_MP_hPBR: NovaScreen (NVS) Membrane Protein Assay for human Peripheral-type Benzodiazepine Receptor (PBR) (AID 2283331);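 further: hits reduce radioligand binding relative to DMSO baseline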
Method in brief: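 Using human colon-derived membranes, this one-endpoint binding test reads radioligand loss by scintillation after 1 h. Screening started at 25 uM in duplicate, with positive and negative controls on every plate, and actives moved to dose series.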

Sequence of human Peripheral-type Benzodiazepine Receptor (PBR), TSPO (gene 706) (P30536 whole entry, looked up): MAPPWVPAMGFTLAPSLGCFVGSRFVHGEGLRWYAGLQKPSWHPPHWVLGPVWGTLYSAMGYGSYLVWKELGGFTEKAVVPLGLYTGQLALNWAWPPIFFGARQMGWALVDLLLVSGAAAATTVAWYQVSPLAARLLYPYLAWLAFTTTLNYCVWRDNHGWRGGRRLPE

Row | Compound | AC50 | outcome
1 | Cc1cccc(Nc2cc(Cl)nc(SCC(=O)O)n2)c1C | 6.49 µM (active) | 
2 | NC(=O)Cn1c(=O)cc(CCN2CCN(c3nccc4sccc34)CC2)c2ccc(F)cc21 | 1.77 µM (active) | 
3 | CC=Cc1ccc(O)c(OC)c1 | 17.2 µM (active) | 
4 | Nc1ccccc1N |  | inactive
5 | CC(C)c1ccc(C(=O)N=C(N)N)cc1S(C)(=O)=O | 12.3 µM (active) | 
6 | Nc1ccc2c(c1)C(=O)c1ccccc1C2=O |  | inactive
7 | Cc1ccc(C(C)C)c(O)c1 | 18.3 µM (active) | 
8 | C=CCOC(=O)c1ccccc1C(=O)OCC=C | 25 µM (active) | 

Target: Glutamate receptor ionotropic, kainate 1 (Rattus norvegicus) (UniProt P22756)
Test: NVS_IC_rKAR: NovaScreen (NVS) Ion Channel Assay for rat Kainic Acid Receptors (KAR) (AID 2283334; active means hit-call score of the fitted dose curve at least 0.9, where 1 is the maximum; inactive means score below 0.9)
Method in brief: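 Rat forebrain membrane preparation incubated 1 h with radioligand and test chemical; bound signal read by filtration and scintillation. Single-concentration screen at 25 uM, then concentration series to 50 uM maximum.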

Sequence of Glutamate receptor ionotropic, kainate 1 (Rattus norvegicus) (P22756 whole entry, looked up): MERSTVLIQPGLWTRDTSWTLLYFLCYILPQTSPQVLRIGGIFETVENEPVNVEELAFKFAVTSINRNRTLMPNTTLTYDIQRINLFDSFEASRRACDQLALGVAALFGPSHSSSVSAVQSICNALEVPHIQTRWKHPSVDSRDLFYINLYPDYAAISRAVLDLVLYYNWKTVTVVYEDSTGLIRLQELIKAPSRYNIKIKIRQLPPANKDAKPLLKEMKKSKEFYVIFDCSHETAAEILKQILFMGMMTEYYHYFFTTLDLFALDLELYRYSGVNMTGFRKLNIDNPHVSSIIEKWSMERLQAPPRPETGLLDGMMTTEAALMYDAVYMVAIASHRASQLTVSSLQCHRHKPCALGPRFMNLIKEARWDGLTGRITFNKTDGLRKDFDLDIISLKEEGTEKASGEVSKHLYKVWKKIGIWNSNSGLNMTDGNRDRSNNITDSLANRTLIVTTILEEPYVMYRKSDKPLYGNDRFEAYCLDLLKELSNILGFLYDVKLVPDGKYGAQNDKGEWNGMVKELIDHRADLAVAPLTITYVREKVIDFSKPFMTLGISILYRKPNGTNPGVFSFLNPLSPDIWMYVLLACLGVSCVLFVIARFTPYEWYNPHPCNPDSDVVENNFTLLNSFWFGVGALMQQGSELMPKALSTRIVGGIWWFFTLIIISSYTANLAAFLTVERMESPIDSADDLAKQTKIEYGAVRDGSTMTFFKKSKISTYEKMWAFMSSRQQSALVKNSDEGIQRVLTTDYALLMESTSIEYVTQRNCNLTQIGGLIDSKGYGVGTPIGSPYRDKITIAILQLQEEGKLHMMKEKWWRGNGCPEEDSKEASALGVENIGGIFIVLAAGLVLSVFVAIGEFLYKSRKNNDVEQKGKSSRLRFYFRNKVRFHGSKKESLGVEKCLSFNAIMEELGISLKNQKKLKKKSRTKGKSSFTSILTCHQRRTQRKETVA

Row | Compound | outcome
9 | COc1cc(S(=O)(=O)O)c(C)cc1N=Nc1c(O)ccc2cc(S(=O)(=O)O)ccc12 | inactive
10 | CCCCCCC(=O)OCC | inactive
11 | Nc1nc(N)c2nc(CNc3ccc(C(=O)N[C@@H](CCC(=O)O)C(=O)O)cc3)cnc2n1 | inactive
12 | CCCCCCCC=O | inactive

Target: rat Peripheral-type Benzodiazepine Receptor (PBR), Tspo (gene 24230) (UniProt P16257)
Test: NVS_MP_rPBR: NovaScreen (NVS) Membrane Protein Assay for rat Peripheral-type Benzodiazepine Receptor (PBR) (AID 2283335)
Method in brief: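 Single-concentration duplicate screening at 25 uM preceded concentration-series retesting of actives. Binding of a specific radioligand to rat kidney membrane PBR was read by filtration radiodetection after 1 h, with plate-wise positive and negative controls.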

Sequence of rat Peripheral-type Benzodiazepine Receptor (PBR), Tspo (gene 24230) (P16257 whole entry, looked up): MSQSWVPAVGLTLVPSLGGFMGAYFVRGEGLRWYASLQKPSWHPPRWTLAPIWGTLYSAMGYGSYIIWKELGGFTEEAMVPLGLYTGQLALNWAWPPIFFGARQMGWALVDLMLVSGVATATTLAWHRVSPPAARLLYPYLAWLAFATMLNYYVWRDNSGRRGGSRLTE

Row | Compound | AC50 | outcome
13 | NC(=O)Cn1c(=O)cc(CCN2CCN(c3nccc4sccc34)CC2)c2ccc(F)cc21 | 1.6 µM (active) | 
14 | CC=Cc1ccc(O)c(OC)c1 | 3.55 µM (active) | 
15 | CC(C)c1ccc(C(=O)N=C(N)N)cc1S(C)(=O)=O |  | inactive
16 | Cc1oc(-c2ccccc2)nc1CCOc1cccc2c1ccn2CCC(=O)O | 46.5 µM (active) | 
17 | CCCCC(CC)COC(=O)CC(C(=O)OCC(CC)CCCC)S(=O)(=O)O (stereo not drawn) | 9.22 µM (active) | 
18 | Nc1ccc(S(=O)(=O)c2ccc(N)cc2)cc1 | 3.28 µM (active) | 
19 | NS(=O)(=O)c1cc2c(cc1Cl)NCNS2(=O)=O |  | inactive
20 | Cc1ccc(C(C)C)c(O)c1 |  | inactive
21 | C=CCOC(=O)c1ccccc1C(=O)OCC=C |  | inactive

Tested on: not listed separately
Test: NVS_IC_rCaBTZCHL: NovaScreen (NVS) Ion Channel Assay for Calcium Channel, Type L, Benzothiazepine Site (CaBTZCHL) (AID 2283337)
Method in brief: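 Benzothiazepine-site binding was assessed in a tissue-derived, cell-free rat cortical membrane system. After 1.5 h exposure, radioactivity retained on filters was quantified by scintillation; positive and negative controls accompanied every plate.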

Row | Compound | outcome | AC50
22 | COc1cc(S(=O)(=O)O)c(C)cc1N=Nc1c(O)ccc2cc(S(=O)(=O)O)ccc12 | inactive | 
23 | Oc1ccc2c(c1)OC[C@@H](N1CCC(O)(c3ccc(F)cc3)CC1)[C@H]2O | inactive | 
24 | O=C(N[C@@H](Cc1ccccc1)[C@@H](O)C(=O)N1C[C@@H](O)[C@@H](O)C1)c1cc2cc(Cl)ccc2[nH]1 | inactive | 
25 | CCc1c(C(=O)NN2CCCCC2)nn(-c2ccc(Cl)cc2Cl)c1-c1ccc(Br)cc1 | inactive | 
26 | CN1CCN(Cc2cc(-c3ccc4[nH]c(=O)oc4c3)co2)[C@@H](c2ccc(F)cc2)C1 |  | 5.34 µM (active)
27 | Cc1nc(-c2ccc3c(c2)CCN(CCC2CCC(NC(=O)/C=C/c4ccc(F)cc4)CC2)CC3)no1 (stereo not drawn) | inactive | 
28 | COc1ccc(S(=O)(=O)N2C(=O)[C@@](c3ccccc3OC)(N3C[C@H](O)C[C@H]3C(=O)N(C)C)c3cc(Cl)ccc32)c(OC)c1 |  | 3.53 µM (active)
